According to PubChem BioAssay (EPA / NIEHS):
Where “and” joins values, the source holds several entries; their conditions need not be identical. Equal values may be shown once. Inconclusive results are not listed. Some compounds were tested as several samples or in several runs, with calls that do not always agree. Calls of active or inactive are those of the source. Rule for the calls, unless noted: active = hit-call score of the fitted dose curve at least 0.9, where 1 is the maximum; inactive = score below 0.9.

Experiments:
[1] = target: Estrogen receptor (Homo sapiens) (UniProt P03372); experiment: CCTE_Deisenroth_AIME_384WELL_LUC_Active: CCTE's 384-well Estrogen Receptor Transactivation Assay with AIME metabolic competence (ERTA luciferase; metabolism positive), Deisenroth Lab (AID 2284030; active = hit-call score of the fitted dose curve at least 0.9, where 1 is the maximum)
Chain of Estrogen receptor (Homo sapiens) (P03372 whole entry, looked up): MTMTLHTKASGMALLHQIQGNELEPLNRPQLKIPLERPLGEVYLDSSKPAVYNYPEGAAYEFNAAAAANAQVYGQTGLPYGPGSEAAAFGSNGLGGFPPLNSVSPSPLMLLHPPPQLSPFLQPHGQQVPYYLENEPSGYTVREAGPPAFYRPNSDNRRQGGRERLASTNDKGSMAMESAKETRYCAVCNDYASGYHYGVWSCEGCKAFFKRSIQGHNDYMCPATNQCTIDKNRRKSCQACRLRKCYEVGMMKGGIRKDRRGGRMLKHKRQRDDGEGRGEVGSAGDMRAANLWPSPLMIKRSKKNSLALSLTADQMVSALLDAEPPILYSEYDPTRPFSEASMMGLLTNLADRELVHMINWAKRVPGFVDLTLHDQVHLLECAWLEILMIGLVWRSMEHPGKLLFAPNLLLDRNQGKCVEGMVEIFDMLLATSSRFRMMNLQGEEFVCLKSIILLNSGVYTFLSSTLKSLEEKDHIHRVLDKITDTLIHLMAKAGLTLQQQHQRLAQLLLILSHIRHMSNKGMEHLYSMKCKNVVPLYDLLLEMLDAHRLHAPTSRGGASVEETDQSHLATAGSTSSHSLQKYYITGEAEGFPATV
Procedure, shortened: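 Chemicals (10-point, 0.002-200 uM) were first incubated 2 hours with alginate-immobilized induced male Sprague Dawley rat liver S9. The conditioned medium was then applied to VM7Luc4E2 cells for 24 hours, with ER luciferase induction read by luminescence relative to 17beta-estradiol.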

[2] = CCTE_Shafer_MEA_dev_firing_rate_mean: CCTE's Neural Network Formation Assay for Mean Firing Rate, Shafer Lab (AID 2284031);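 for AC50: curve fitted for loss of firing so AC50 reflects decreased mean firing rate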
Procedure, shortened: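 Developing rat cortical networks on MEA plates undergo 12-day compound exposure. Firing frequency, averaged across active electrodes, is integrated as area under the curve over four recording days, referenced to DMSO.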

[3] = CCTE_Deisenroth_AIME_384WELL_CTox_Active: Cytotoxicity Assessment (CTOX) in CCTE's 384-well Estrogen Receptor Transactivation Assay with AIME metabolic competence (metabolism positive), Deisenroth Lab (AID 2284037; active = hit-call score of the fitted dose curve at least 0.9, where 1 is the maximum;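 note: chemicals first conditioned 2 h by alginate-bound induced rat liver S9 before cells; activity means signal loss indicating cell death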)
Procedure, shortened: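 VM7Luc4E2 breast cells received medium pre-incubated 2 h with chemical over alginate microspheres holding induced male Sprague Dawley rat liver S9; viability read 24 h later by protease-substrate fluorescence. Loss of signal, bidirectional fit, 0.002–200 uM.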

[4] = CCTE_Deisenroth_AIME_384WELL_CTox_Inactive: Cytotoxicity Assessment (CTOX) in CCTE's 384-well Estrogen Receptor Transactivation Assay without AIME metabolic competence (metabolism negative), Deisenroth Lab (AID 2284039; active = hit-call score of the fitted dose curve at least 0.9, where 1 is the maximum;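 note: cell viability via live-cell protease substrate cleaved to fluorescent probe; cells exposed 24 h to medium preincubated 2 h with alginate-water beads without S9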)
Procedure, shortened: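 VM7Luc4E2 human breast cells received conditioned medium from a 2 h incubation of chemical with alginate-water microspheres (no S9), then were exposed 24 h. Viability was read as protease-substrate cleavage to a fluorescent probe; loss of signal was fitted bidirectionally over 0.002–200 uM.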

[5] = CCTE_Shafer_MEA_dev_active_electrodes_number: CCTE's Neural Network Formation Assay for Number of Active Electrodes, Shafer Lab (AID 2284040; active = hit-call score of the fitted dose curve at least 0.9, where 1 is the maximum;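 for AC50: potency for loss of active electrodes versus DMSO so lower counts are hits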)
Procedure, shortened: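 Rat cortical primary cultures, 1.5 x 10^5 cells/well, PEI-coated MEA, laminin drop. Continuous exposure DIV 0–12; full media/compound change DIV 5, 9. Readout: electrodes with mean firing ≥5 spikes/min; AUC across days; loss vs DMSO.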

[6] = target: Estrogen receptor (Homo sapiens) (UniProt P03372); experiment: CCTE_Deisenroth_AIME_384WELL_LUC_Shift: CCTE's 384-well Estrogen Receptor Transactivation Assay with AIME metabolic competence data shift (ERTA luciferase; difference in metabolism positive and negative), Deisenroth Lab (AID 2284041);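 note: shift is response with S9 minus without S9 so positive means metabolism raised ER signal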
Procedure, shortened: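 Here, parent compounds undergo 2 h phase I metabolism by PB/BNF-induced rat S9 before 24 h transactivation in VM7Luc4E2 cells; the curve models S9-positive minus S9-negative response over a 10-point series.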

[7] = CCTE_Shafer_MEA_dev_burst_rate: CCTE's Neural Network Formation Assay for Burst Rate, Shafer Lab (AID 2284042);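 for AC50: potency for loss of burst rate below DMSO control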
Procedure, shortened: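 Rat primary cortical cultures on PEI/laminin MEA; compound from plating, re-dosed at DIV 5, 9 media change. Single-electrode bursts/recording length, well mean of active electrodes; AUC over DIV 5–12 recordings; loss-of-signal vs DMSO.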

[8] = CCTE_Shafer_MEA_dev_per_burst_interspike_interval: CCTE's Neural Network Formation Assay for Burst Interspike Interval, Shafer Lab (AID 2284044);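 note: mean spike spacing inside bursts as AUC over recordings on days 5 7 9 12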;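 for AC50: potency for a decrease of within-burst interspike interval below DMSO level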
Procedure, shortened: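 Primary rat cortical neurons on 48-well MEA plates, exposed from day 0 through day 12, treatment renewed at DIV 5 and 9. Within-burst interspike interval recorded days 5, 7, 9, 12, well-averaged, summarised as AUC; negative fit versus DMSO.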

[9] = CCTE_Shafer_MEA_dev_burst_duration_mean: CCTE's Neural Network Formation Assay for Mean Burst Duration, Shafer Lab (AID 2284045);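 for AC50: curve fitted for loss meaning shorter burst duration than DMSO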
Procedure, shortened: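 Primary rat cortical neurons on PEI-coated 16-electrode MEA wells, exposed from plating through day 12 with compound renewed at DIV 5 and 9; spontaneous activity recorded days 5, 7, 9, 12. Well-mean burst duration collapsed as trapezoidal AUC, fitted for loss versus DMSO.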

[10] = CCTE_Shafer_MEA_dev_interburst_interval_mean: CCTE's Neural Network Formation Assay for Mean Interburst Interval, Shafer Lab (AID 2284046);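 note: well-mean interburst interval of bursting electrodes as AUC over four recording days; curve fitted for decrease in interburst interval relative to DMSO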
Procedure, shortened: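 Rat cortical neurons, 1.5 x 10^5 cells/well, 48-well MEA; compound from day 0 through DIV 12, media and treatment renewed DIV 5/9. Recordings DIV 5, 7, 9, 12; well-mean interburst interval → trapezoidal AUC, loss direction vs DMSO.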

[11] = CCTE_Shafer_MEA_dev_inter_network_spike_interval_mean: CCTE's Neural Network Formation Assay for Mean Inter-network Spike Interval, Shafer Lab (AID 2284047);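 for AC50: potency for a decrease in mean inter-network spike interval below DMSO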
Procedure, shortened: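 Primary rat cortical neurons on PEI-coated 48-well MEAs (16 electrodes/well) were exposed from plating day 0 to DIV 12, with dosing renewed at DIV 5 and 9. Recordings at DIV 5, 7, 9, 12 were collapsed by trapezoidal AUC, loss-of-signal fit vs DMSO.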

[12] = CCTE_Shafer_MEA_acute_burst_percentage_mean: CCTE's Neural Acute Assay for Percentage of Spikes in a Burst, Shafer Lab (AID 2284017);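 note: curve fitted for loss of signal so potency reflects decreased burst percentage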
Procedure, shortened: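 Primary rat cortical neurons on 16-electrode MEA wells; 40 min baseline recorded at DIV 13 or 15, then 40 min after compound (0.03-40 uM) at 37 C. Well-mean fraction of spikes in single-electrode bursts; percent change from baseline, DMSO as negative control.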

[13] = CCTE_Shafer_MEA_acute_burst_percentage_std: CCTE's Neural Acute Assay for Standard Deviation of Burst Percentage, Shafer Lab (AID 2284018);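 note: fitted in the negative direction so actives lower burst percentage SD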
Procedure, shortened: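 Primary rat cortical neurons on 16-electrode MEA wells were recorded 40 min at baseline (DIV 13 or 15), then 40 min after compound (0.03-40 uM), at 37 C. Well value is SD across electrodes of spikes-in-bursts/total spikes; endpoint is percent change, DMSO-referenced.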

[14] = CCTE_Shafer_MEA_acute_per_network_burst_spike_number_std: CCTE's Neural Acute Assay for Standard Deviation of Number of Spikes in a Network Burst, Shafer Lab (AID 2284020);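 note: fitted for decrease in spike-number SD versus DMSO so actives lower it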
Procedure, shortened: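 Primary rat cortical neurons on 48-well MEAs (16 electrodes/well) recorded at DIV 13 or 15: 40-min baseline, then 40 min with compound (0.03-40 uM), 37 C. Value is percent change in SD of spikes per network burst, relative to DMSO.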

[15] = CCTE_Shafer_MEA_acute_per_network_burst_electrodes_number_mean: CCTE's Neural Acute Assay for Mean Number of Electrodes in a Network Burst, Shafer Lab (AID 2284021);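 note: curves fitted for decreases only so hits reduce electrodes per burst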
Procedure, shortened: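 Rat primary cortical neurons on 48-well MEAs, DIV 13 or 15, were treated at 0.03-40 uM. Spikes were detected at 8x rms noise and recorded at 37 C. The mean electrodes per network burst in a 40 min exposure recording was expressed as percent change from a 40 min baseline.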

[16] = CCTE_Shafer_MEA_acute_network_burst_percentage: CCTE's Neural Acute Assay for Percentage of Network Bursts, Shafer Lab (AID 2284022);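 note: curves fitted for loss so actives lower network burst percentage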
Procedure, shortened: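 Rat primary cortical neuron networks on 48-well MEA plates, DIV 13 or 15, treated acutely with compound (0.03-40 uM, at least three wells). Percent of spikes within network bursts compared between 40-min recordings before and during exposure at 37 C, expressed as percent change.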

[17] = CCTE_Shafer_MEA_acute_cross_correlation_area: CCTE's Neural Acute Assay for Area of Cross Correlation, Shafer Lab (AID 2284024);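 note: curves fitted for loss of cross-correlation area so actives lower synchrony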
Procedure, shortened: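 Rat primary cortical neurons on 48-well MEA, DIV 13 or 15; compounds 0.03-40 uM. Baseline and post-exposure 40 min recordings at 37 C; percent change in area under pooled inter-electrode cross-correlation near zero lag, relative to DMSO.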

[18] = CCTE_Shafer_MEA_acute_cross_correlation_HWHM: CCTE's Neural Acute Assay for Cross Correlation at Half Width at Half Maximum, Shafer Lab (AID 2284026);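 note: percent change per well from pre-dose baseline in spike cross-correlogram half width; hits are a decrease in cross-correlogram half width relative to DMSO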
Procedure, shortened: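 Rat primary cortical neurons on 48-well MEA plates; 40-min baseline and 40-min post-exposure recordings at 37 C on DIV 13 or 15, compounds 0.03-40 uM. Spikes detected at 8x rms noise; percent change in cross-correlogram HWHM per well vs baseline.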

[19] = CCTE_Shafer_MEA_acute_synchrony_index: CCTE's Neural Acute Assay for Synchrony, Shafer Lab (AID 2284027);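 note: network synchrony index of spontaneous spiking in primary rat cortical neurons on MEAs; fitted for loss of signal so actives lower synchrony relative to DMSO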
Procedure, shortened: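 Spontaneous firing of mature rat cortical networks is captured extracellularly on microelectrode arrays at 37 C, with wells needing ≥10 active electrodes. Each compound (0.03-40 uM) is judged by the change in synchrony index from baseline over 40 min.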

Measured: AC50

[O-][Cl+]O
inactive: [1] | [2] | [3] | [4] | [5] | [6] | [7] | [8] | [10] | [11]
active: [9] 15 µM

OCCCBr
inactive: [1] | [3] | [4] | [6]

Cc1cccc(N)c1N
inactive: [4]

CN(C)C(=O)Nc1ccc(Cl)cc1
inactive: [3] | [4]

C1=Cc2cccc3cccc1c23
inactive: [2] | [5] | [7] | [8] | [9] | [10] | [11]

OCCOCCO
inactive: [1] | [2] | [3] | [4] | [5] | [7] | [8] | [9] | [10]
active: [11] 24.5 µM

CCCCCCCCOC(=O)c1ccc(C(=O)OCCCCCCCC)c(C(=O)OCCCCCCCC)c1
inactive: [3] | [4]

Cc1ccc(N)c(N)c1
active: [12] 20 µM | [16] 9.87 µM | [19] 20 µM
inactive: [13] | [14] | [15] | [17] | [18] | [3] | [4]

Cc1ccc([N+](=O)[O-])cc1
inactive: [1] | [3] | [4] | [6]

O=C(Nc1ccccc1)c1ccccc1I
active: [1] 38.4 µM | [6] 6.87 µM
inactive: [4]

Oc1ccc2ccc3cccc4ccc1c2c34
active: [3] 88.4 µM
inactive: [4]

CCNS(=O)(=O)C(F)(F)C(F)(F)C(F)(F)C(F)(F)C(F)(F)C(F)(F)C(F)(F)C(F)(F)F
inactive: [2] | [3] | [7] | [8] | [9] | [10] | [11]
active: [5] 7.41 µM and 2.98 µM

CNC(=O)Oc1cccc2c1OC(C)(C)C2
active: [1] 100 µM | [5] 17 µM and 49.6 µM | [6] 45.4 µM
inactive: [2] | [4] | [7] | [8] | [9] | [10] | [11]

c1ccc(NNc2ccccc2)cc1
active: [18] 29.7 µM | [19] 29.6 µM
inactive: [13] | [14] | [15] | [16] | [17]

CCCCCCCCn1sccc1=O
active: [12] 8.26 µM | [14] 7.57 µM | [15] 6.8 µM | [16] 8.61 µM | [18] 11.5 µM | [19] 6.04 µM | [3] 196 µM | [4] 93.9 µM | [6] 14 µM
inactive: [13] | [17]

COP(=S)(OC)SCN1C(=O)c2ccccc2C1=O
active: [2] 83.2 µM | [5] 61.1 µM and 51.5 µM | [7] 61.3 µM | [8] 11.2 µM
inactive: [2] | [7] | [8] | [9] | [10] | [11]

Cc1cc(N=Nc2ccccc2C)ccc1N
inactive: [14] | [15] | [16] | [17]
active: [12] 26.6 µM | [13] 28.9 µM | [18] 30.1 µM | [19] 28.7 µM | [3] 107 µM | [4] 103 µM

O=C1CCCO1
inactive: [3]

CCOc1cccc(C2(N3CCN(c4ccccc4)CC3)CCC(C)CC2)c1 (configuration not stated)
inactive: [1] | [3] | [4] | [6]
